In publication PMC7819943, “Rice protein-binding microarrays: a tool to detect cis-acting elements near promoter regions in rice” one finds binding signal data, which are given here for 42 sequences.

The full ranking holds about 39,000 sequences; the median of “fluorescence intensity (a.u.)” is about 4,300, and the highest 2% start at about 39,000. This excerpt belongs to a sample that is enriched for the highest values.

The target of the experiment is T1, OsSMF1 (Oryza sativa, UniProt Q6ZLB0 1-436).
T1 sequence: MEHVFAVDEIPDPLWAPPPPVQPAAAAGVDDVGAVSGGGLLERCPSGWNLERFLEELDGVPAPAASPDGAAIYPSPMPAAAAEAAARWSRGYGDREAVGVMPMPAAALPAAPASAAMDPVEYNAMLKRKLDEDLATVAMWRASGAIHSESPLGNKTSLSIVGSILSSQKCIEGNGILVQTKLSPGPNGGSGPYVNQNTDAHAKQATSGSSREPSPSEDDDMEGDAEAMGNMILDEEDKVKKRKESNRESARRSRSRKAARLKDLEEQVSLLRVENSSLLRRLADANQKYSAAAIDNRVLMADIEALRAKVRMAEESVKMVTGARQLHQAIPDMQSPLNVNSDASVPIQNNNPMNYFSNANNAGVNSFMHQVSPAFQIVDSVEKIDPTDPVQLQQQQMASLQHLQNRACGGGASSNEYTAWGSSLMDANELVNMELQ
Put plainly: protein-binding microarray (RPBM); PBS, 2% BSA, 51.3 ng/ul salmon testes DNA, 50 uM zinc acetate, 200 nM TF, 25 C, 1 h; high values mean tight binding. The note with it: protein: recombinant; tags: N-terminal polyhistidine and DsRed monomer fusion (pET32a); chain copies: 2; label: CyDye5-dUTP incorporated in the synthesized complementary strand; 3' TTTTT single-stranded linker to array surface; dsDNA, one strand shown. In short, it runs like this: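 Polyhistidine-tagged DsRed fusions of transcription factors, joined at the N-terminus, were expressed in E. coli BL21-CodonPlus and isolated on Ni–NTA. They were incubated at 200 nM for 1 h at 25 °C on a custom Agilent array, double-stranded and BSA-blocked, in PBS with 2% BSA, salmon testes DNA and 50 µM zinc acetate. The binding signal is per-feature fluorescence intensity (arbitrary units) read on an Axon 4000B scanner after washing.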
On to “GAAACAAACACATCAGATGACGTTTGTTGAAATGCCTAACCGGAGTCACCTAGTGCAG”, for which the binding signal was 5000 fluorescence intensity (a.u.).
Under “CGGCATTGACCTGGTCTTTGTTCCACGTGGCGCTTAGGTGCGGAGTCACCTAGTGCAG” stands 8840 fluorescence intensity (a.u.); under “GCGGCGCCTCCGGGAAGCGCGGCGCCGCGTCCTCCTCCTCCGGAGTCACCTAGTGCAG”, 3170 fluorescence intensity (a.u.); under “CCAATTCACTCCACCATACTGTTGGCACCTATGATAGAACCGGAGTCACCTAGTGCAG”, 3430 fluorescence intensity (a.u.).
With “CACCCATCTCCTTGCCGGCCTCTCCACCCCGCCTCTTTCGCGGAGTCACCTAGTGCAG” the figure was 19000 fluorescence intensity (a.u.).
With “ACAATACTACTATTTTATCATGACGATGACTGGAACTCCACGGAGTCACCTAGTGCAG” the figure was 4440 fluorescence intensity (a.u.); with “CTGGACAGGAAGCAAAGCTCCTGACACGCCCAGCCGTCCCCGGAGTCACCTAGTGCAG”, 3220 fluorescence intensity (a.u.); with “CGCCGTCGACACGTGGGGCCCCTCCTCCCGCCGCCGCCGCCGGAGTCACCTAGTGCAG”, 9020 fluorescence intensity (a.u.).
Regarding “TGCAAATTGCGAGACGGATTTATTAAGCCTAGTTAATCCGCGGAGTCACCTAGTGCAG”, the binding signal was 39400 fluorescence intensity (a.u.).
Take “GCTGAGATATAGTTGCCACGTAAGCGCCACGTCAATGCTACGGAGTCACCTAGTGCAG”: the binding signal is 33000 fluorescence intensity (a.u.).
As to “AGTGCATGCGTGTGCGCCTGCCTGCTTACTTCCATCTCGACGGAGTCACCTAGTGCAG”, the binding signal is 7880 fluorescence intensity (a.u.).
Under “ACACTATGATTATAATATATTTACATGTGTGAATTGTTTACGGAGTCACCTAGTGCAG” stands 3640 fluorescence intensity (a.u.).
Under “GATTCTTCTATGTGGCATGAGGTAACCCTGGGTCGGCTTGCGGAGTCACCTAGTGCAG” stands 4110 fluorescence intensity (a.u.); under “GCATAGGAAGGTGACATGGCATATCCATGTGGCGATTTTGCGGAGTCACCTAGTGCAG”, 7280 fluorescence intensity (a.u.).
Consider “TTTAACTATGAGAATATATAGTACGTGTTGAGACATGAAACGGAGTCACCTAGTGCAG”, for which the binding signal was 27800 fluorescence intensity (a.u.).
With “CACCCGCGTGTATGCCAGCTAGGCTTGGCTCCGACGTGGACGGAGTCACCTAGTGCAG” the figure was 4790 fluorescence intensity (a.u.); with “GTTCGGTTTCGCGGTCAAGCGCGTGACGTGAGGTCGCCCACGGAGTCACCTAGTGCAG”, 5720 fluorescence intensity (a.u.); with “ATCGATCGATCAATTGGCCAAGGCGGCAAACGGCGGCGGCCGGAGTCACCTAGTGCAG”, 4060 fluorescence intensity (a.u.).
With “GATCAAGGAGGCCGTGGCGGACAGGGAGTGCGGGGTGGATCGGAGTCACCTAGTGCAG” the figure was 3360 fluorescence intensity (a.u.).
Regarding “ATTCTTGCTACCTATAATTGCAACATGACAGAGTGTTAAGCGGAGTCACCTAGTGCAG”, the binding signal was 3480 fluorescence intensity (a.u.).
For “AAGCTTACAACATGTTCTATAATTTATTTAATTCTACAAACGGAGTCACCTAGTGCAG”, the binding signal is 45700 fluorescence intensity (a.u.).
Consider “CGCTACCGTGGCATGCCACGTCACCGGATGGAGCGGGTCGCGGAGTCACCTAGTGCAG”, for which the binding signal was 20100 fluorescence intensity (a.u.).
Turning to “ATCTTTTCTAGTACCAGGATCTTGTGTTGGTGATAGAGAGCGGAGTCACCTAGTGCAG”, the binding signal was 42500 fluorescence intensity (a.u.).
“ATGATCAGATACACACTCTGGCTTGGCTTGTAGCTGCAACCGGAGTCACCTAGTGCAG”: the binding signal was 50400 fluorescence intensity (a.u.).
With “AAGCTAGTACAAGATGCGAAATGTCGTCAGATTCAGAGATCGGAGTCACCTAGTGCAG” the figure was 3580 fluorescence intensity (a.u.); with “TCTTTCGTCGCAATGCCACGCCATCATCGATCCCTTTCCTCGGAGTCACCTAGTGCAG”, 14800 fluorescence intensity (a.u.).
With “AATCGTGCTCGATTGACCTCACTAATTCATCCCTGTAACCCGGAGTCACCTAGTGCAG” the figure was 25700 fluorescence intensity (a.u.).
Under “GGCCCCACATGTCATCTCCTCCCTTTCTTCTTCCTCCCCTCGGAGTCACCTAGTGCAG” stands 4040 fluorescence intensity (a.u.).
In the case of “ACTCCTCGGATAGGCGATGGCGGCCGCGGTCACCGCGCCACGGAGTCACCTAGTGCAG”, the binding signal is 3370 fluorescence intensity (a.u.).
With “GATAGGCAAAGCTTCGAACTTTGGGCTGAAAACAAATTTTCGGAGTCACCTAGTGCAG” the figure was 28400 fluorescence intensity (a.u.); with “GGGGTTAGTCGCCGGAGGTGTGGCGTGTCGACACGTACGCCGGAGTCACCTAGTGCAG”, 8720 fluorescence intensity (a.u.); with “CTCATAGTCATAGTTACTGATTTGTTTGCTCATAGTCATACGGAGTCACCTAGTGCAG”, 22700 fluorescence intensity (a.u.).
Under “TGGCTCCCACGTTAACTTAGCCGCCACGTCAGCTAAAACCCGGAGTCACCTAGTGCAG” stands 46600 fluorescence intensity (a.u.).
With “GGCGTTCTGCCGCCTGGCGCCGCTCGTCACGTACGAGGACCGGAGTCACCTAGTGCAG” the figure was 3350 fluorescence intensity (a.u.).
In the case of “TTGTCGCGATGTGCCCCTTCTACGGGGTGCCACGTCACATCGGAGTCACCTAGTGCAG”, the binding signal was 39500 fluorescence intensity (a.u.).
With “GACCCAAATGTCATAGAGACACGACGGTTCACATGTCATACGGAGTCACCTAGTGCAG” the figure was 3900 fluorescence intensity (a.u.); with “TCCTCCCAAAGATAATTCAGCTGATGATATTTCCATATCTCGGAGTCACCTAGTGCAG”, 3210 fluorescence intensity (a.u.).
With “CACACGCAAAGCTGCAAAAGTTGAATTCCATTATTCCACACGGAGTCACCTAGTGCAG” the figure was 65500 fluorescence intensity (a.u.); with “TCCAAAATATTAGCATGGCACAGATTGGCACTACCCTTGTCGGAGTCACCTAGTGCAG”, 3280 fluorescence intensity (a.u.); with “TGAACAATGTTACAAATCACTTTATCGGATGAAGAAATGACGGAGTCACCTAGTGCAG”, 46400 fluorescence intensity (a.u.).
With “ATATTCGTCTCTATCGCTTAAGGCGGTTAGTTGCGTGTCACGGAGTCACCTAGTGCAG” the figure was 3930 fluorescence intensity (a.u.); with “CGCCGGTGCTGATGCTGATCGATCTTACGTCGCGTCGCGACGGAGTCACCTAGTGCAG”, 3280 fluorescence intensity (a.u.).
